From the supplement of paper PMC6555819

How the values were obtained:
Assay in all cases: PBM binding z-score (relative to random genomic background probes); higher = stronger binding; sequences stand for … in GC…GCGATTGACAGCGTAGAATGAAGG
[1] = tested on: FXR:RXRa (NR concentration 270 nM, RXRa partner concentration 90 nM)
Method in brief: (§1)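 Ligand-free nuclear receptor dimers were applied to custom Agilent 4×180K protein-binding microarrays whose double-stranded probes carried direct-repeat seeds, single-nucleotide variants, half-site ablations and random human genomic background sequences in 34-nt variable regions. Incubation lasted 1 h. Binding z-scores were computed against the random background probes from regression-normalized fluorescence.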

[2] = tested on: LXRa:RXRa (NR concentration 270 nM, RXRa partner concentration 90 nM)
Method in brief: as §1

[3] = tested on: LXRa homodimer (NR concentration 270 nM)
Method in brief: as §1

[4] = tested on: LXRb:RXRa (NR concentration 270 nM, RXRa partner concentration 90 nM)
Method in brief: as §1

[5] = tested on: LXRb homodimer (NR concentration 270 nM)
Method in brief: as §1

[6] = tested on: PPARa:RXRa (NR concentration 270 nM, RXRa partner concentration 90 nM)
Method in brief: as §1

[7] = tested on: PPARg:RXRa (NR concentration 180 nM, RXRa partner concentration 90 nM)
Method in brief: as §1

[8] = tested on: PPARg:RXRa 270nM:90nM, anti-RXR (NR concentration 270 nM, RXRa partner concentration 90 nM)
Method in brief: as §1

[9] = tested on: PPARg:RXRa 30nM:10nM, anti-RXR (NR concentration 30 nM, RXRa partner concentration 10 nM)
Method in brief: as §1

[10] = tested on: PPARg:RXRa 90nM:30nM, anti-RXR (NR concentration 90 nM, RXRa partner concentration 30 nM)
Method in brief: as §1

[11] = tested on: PPARg:RXRa DBDmut IVT, anti-RXR (DBD mutation: RXRa K156A/R161A, NR concentration 270 nM, RXRa partner concentration 90 nM)
Method in brief: as §1

[12] = tested on: PPARg:RXRa IVT, anti-PPARg (NR concentration 270 nM, RXRa partner concentration 90 nM)
Method in brief: as §1

[13] = tested on: PPARg DBDmut:RXRa IVT, anti-PPARg (DBD mutation: PPARg1 K132A/R137A, NR concentration 270 nM, RXRa partner concentration 90 nM)
Method in brief: as §1

[14] = tested on: PPARg DBDmut IVT, anti-PPARg (DBD mutation: PPARg1 K132A/R137A, NR concentration 270 nM)
Method in brief: as §1

[15] = tested on: PPARg homodimer (NR concentration 180 nM)
Method in brief: as §1

[16] = tested on: PXR:RXRa (NR concentration 270 nM, RXRa partner concentration 90 nM)
Method in brief: as §1

[17] = tested on: PXR homodimer (NR concentration 270 nM)
Method in brief: as §1

[18] = tested on: RARa:RXR (NR concentration 270 nM, RXRa partner concentration 90 nM)
Method in brief: as §1

[19] = tested on: RARa homodimer (NR concentration 270 nM)
Method in brief: as §1

[20] = tested on: RARb:RXRa (NR concentration 270 nM, RXRa partner concentration 90 nM)
Method in brief: as §1

Sequence	PBM binding z-score [1]	PBM binding z-score [2]	PBM binding z-score [3]	PBM binding z-score [4]	PBM binding z-score [5]	PBM binding z-score [6]	PBM binding z-score [7]	PBM binding z-score [8]	PBM binding z-score [9]	PBM binding z-score [10]	PBM binding z-score [11]	PBM binding z-score [12]	PBM binding z-score [13]	PBM binding z-score [14]	PBM binding z-score [15]	PBM binding z-score [16]	PBM binding z-score [17]	PBM binding z-score [18]	PBM binding z-score [19]	PBM binding z-score [20]
GGAACGACGGCATTCGAGTTGATAGCATGGCGAT	-0.557	-0.773	-0.583	-0.948	-1.04	-0.735	0.532	-0.612	-0.766	-0.917	-0.236	-0.897	-0.871	-0.489	-1.13	-0.589	-0.529	-0.766	-0.761	-1.24
GCAGAAAGGTGAAACGCAGGTAACTCAGGGTGGC	1.58	1.62	-0.633	0.912	-1.18	3.5	1.57	2.32	-0.0918	1.39	3.02	2.42	-0.00989	-0.405	0.213	0.633	-0.804	1.9	-0.501	2.88
AGAACGAGGGCAATGGGTTGATAGCACGGGTGGC	0.877	0.764	-0.127	0.316	0.02	1.67	1.78	1.38	-0.00991	1.08	3.27	3.01	0.598	-0.394	1.19	1.48	4.66	0.466	0.403	2.4
ACTATTAGTTGGCTTAGGGCAACCGATACGACGC	0.0688	-0.0139	0.0233	-0.136	0.573	-0.171	0.739	-0.00108	0.0765	0.0615	0.277	0.0103	0.854	1.29	0.354	-0.139	0.29	0.151	0.786	0.506
AGTCAAAGTTCAGGACGAGGTGACGTAAAGCACG	4.38	3.95	1.24	1.82	0.0614	3.67	4.83	5.11	2.14	4.25	-0.365	2.55	-0.0177	-0.0513	2.73	3.51	1.23	3.58	0.938	4.46
CCTATTAGTTGACGATAAGGGCAACCGAAGCTCG	0.29	0.114	-0.102	0.152	0.201	0.204	0.482	0.0797	0.0506	0.157	0.107	-0.036	0.257	0.471	1.85	0.261	0.241	0.847	1.05	1.33
AGTCAAAGTTCTCTAGGTAACGTAAGATTCAGCT	0.109	-0.065	0.22	0.0719	-0.356	0.668	0.831	1.19	0.092	0.81	1.68	2.51	0.928	0.591	0.225	0.000883	0.167	0.366	0.183	0.732
